{"source": "PubChem BioAssay AID504332", "about": "(National Center for Advancing Translational Sciences (NCATS), 2011)", "note": "Hit rate of the full screen: of about 350,000 compounds, about 31,000 (8.9%) were called active. Where a call stands in place of a potency, no number is given. Another 15% or so got no clear call; they are omitted. Calls follow the shape of the dose curve; as a rule, active = well fitted inhibition curve with a large enough effect; inconclusive = small, poorly fitted or top-dose-only effect; inactive = no such curve, though single readings can be large or run the other way. Many of the other results were omitted from the sample, so actives are more common in it than they were. Potency is read from the fitted curve at half-maximal effect.", "data": [{"target": "Histone-lysine N-methyltransferase EHMT2 (Homo sapiens) (UniProt Q96KQ7)", "sequence (Q96KQ7 913-1193 limits assumed)": "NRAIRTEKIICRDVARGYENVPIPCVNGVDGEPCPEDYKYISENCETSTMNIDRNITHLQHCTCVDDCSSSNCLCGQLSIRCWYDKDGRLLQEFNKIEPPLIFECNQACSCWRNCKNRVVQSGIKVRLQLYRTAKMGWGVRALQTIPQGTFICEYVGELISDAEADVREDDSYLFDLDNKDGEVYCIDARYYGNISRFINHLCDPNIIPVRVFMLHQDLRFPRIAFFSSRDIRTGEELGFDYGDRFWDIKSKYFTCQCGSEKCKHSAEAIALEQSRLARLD", "test": "qHTS Assay for Inhibitors of Histone Lysine Methyltransferase G9a; also: nearly all actives have a fitted effect of over 75% in size", "conditions": "G9a H3K9 monomethylation, AlphaScreen, 2 h; series mostly up to 59 µM", "summary_of_the_method": "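G9a (20 nM) was preincubated 15 min with compound, then reacted 2 h at room temperature with 500 nM biotin-H3K9 peptide and 20 µM SAM. Monomethyl-H3K9 detected by AlphaScreen using anti-H3K9me1 antibody.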", "values": [{"compound": "COC(=O)c1ccc(NC(=O)CSc2nnc(-c3ccncc3)n2C)cc1", "activity, negative = inhibition": "0.0579% [at 102 µM] (inactive)"}, {"compound": "Cc1ccnc(NC(=O)CNC(=O)c2ccccc2)c1", "Potency": "inactive"}, {"compound": "CCCN1CCN(C(=O)CCCNC(=O)c2ccc(Cl)cc2)CC1", "Potency": "inactive"}, {"compound": "O=C(c1ccc(Cl)c(S(=O)(=O)N2CCCCC2)c1)N1CCCCCC1", "Potency": "inactive"}, {"compound": "S=c1[nH]c(-c2cccs2)cn1-c1ccccc1", "Potency": "2.51 µM (active)"}, {"compound": "Cc1ccnc(-n2sc3ccccc3c2=O)n1", "Potency": "1 µM (active)"}, {"compound": "Cc1ccc(CNC(=O)CCNS(=O)(=O)c2ccc3c(c2)oc(=O)n3C)cc1", "Potency": "inactive"}, {"compound": "O=C(NNc1ccccn1)c1ccc(Cl)nc1", "Potency": "3.55 µM (active)"}, {"compound": "Cc1ccc(-n2c(SCC(=O)c3ccccc3)nc3c([nH]c4ccccc43)c2=O)cc1", "Potency": "inactive"}, {"compound": "CCOC(=O)N1CCN(Cc2nc3cc(NC(C)=O)ccc3n2C)CC1", "Potency": "inactive"}, {"compound": "CC(C)c1ccc(Cn2c(COc3ccccc3)nc3ccccc32)cc1", "Potency": "inactive"}, {"compound": "O=C1c2ccccc2C(=O)N1CCC(c1ccccc1)c1ccco1", "note": "(configuration not stated)", "Potency": "inactive"}, {"compound": "COc1cccc(CNC(=O)C(=O)NCCC2CCCCN2S(=O)(=O)c2ccc(C)cc2)c1", "note": "(configuration not stated)", "activity, negative = inhibition": "0.971% [at 0.501 µM] (inactive)"}, {"compound": "CCOC(=O)c1c(C)oc2nc(C)nc(Nc3ccc(CC)cc3)c12", "Potency": "inactive"}, {"compound": "CCOCC(=O)NCc1ccc2c(c1)cc(C)n2C", "Potency": "35.5 µM (active)"}, {"compound": "O=C(O)/C=C/c1cn(-c2ccccc2)nc1-c1cccs1", "Potency": "inactive"}, {"compound": "COc1cc(NC(=O)N2CCOCC2)cc(OC)c1", "activity, negative = inhibition": "7.85% [at 102 µM] (inactive)"}, {"compound": "CC(=O)Nc1ccc(NC(=O)CSc2nnc(C3CC3)n2-c2ccccc2)cc1", "activity, negative = inhibition": "5.42% [at 2.33 µM] (inactive)"}, {"compound": "COc1cccc(N2CC(NS(=O)(=O)c3cccs3)CC2=O)c1", "note": "(configuration not stated)", "Potency": "inactive"}, {"compound": "COc1cc(C(=O)Nn2c(O)c(C3=c4ccccc4=NC3=O)sc2=S)ccc1O", "Potency": "44.7 µM (active)"}, {"compound": "Cc1cccc2c1-c1sc(C(=O)Nc3ccc(F)cc3F)cc1CO2", "Potency": "inactive"}, {"compound": "COc1ccccc1-n1c(SCC(=O)O)nc2sc3c(c2c1=O)CCC3", "Potency": "inactive"}, {"compound": "COCc1cc(=O)oc2cc(NS(=O)(=O)c3ccc(C)cc3)ccc12", "Potency": "inactive"}, {"compound": "O=C(/C=C/c1ccccc1[N+](=O)[O-])OC1CCCCC1=O", "note": "(configuration not stated)", "Potency": "inactive"}, {"compound": "O=C(c1ccccc1F)N1CCN(S(=O)(=O)c2ccc(Br)cc2)CC1", "Potency": "inactive"}, {"compound": "CC(C)CN(C(=O)Cn1c(=O)cnc2ccccc21)C1CCS(=O)(=O)C1", "note": "(configuration not stated)", "Potency": "inactive"}, {"compound": "COc1cccc(C(=O)OCC(=O)c2[nH]c(C)c(C(C)=O)c2C)c1", "activity, negative = inhibition": "-42.2% [at 12.7 µM] (inactive)"}]}]}
